# Source: PubChem
# Rows were chosen to be rich in hits. Some 2.5% of all compounds tested hit in one or more screens of this group.
# YB-1 expression – YB-1 expression inhibition. U2OS, qRT-PCR YB-1 vs CDIP delta delta Cp, 16 h; stronger effect = higher value; zero = DMSO, each unit about twofold. delta delta Cp (YB-1 minus CDIP) (no concentration beside the values). actives 0.37% (n = 30,000). AID 434959;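 active = delta delta Cp rounded down to an integer at or above 3, about 3 SD of DMSO wells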;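 also: higher means less YB-1 transcript or more CDIP transcript relative to DMSO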
# ROS inducer – inducers of reactive oxygen species in cancer cells | U2OS ROS induction, H2DCF-DA fluorescence | ROS induction (% of piperlongumine), % at 10 µM | actives 2% (n = 46,000) | AID 624156; in the data active = ROS induction above about 79%, passing the limit was not always enough;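 also: 0% = DMSO vehicle median and 100% = reference compound median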
# BJeLR viability – lowers viability of BJeLR cells; BJeLR fibroblasts viability, CellTiterGlo ATP luminescence, 48 h; HRASV12, hTERT and SV40 LT/ST transformed; viability loss activity score, % (test concentration not listed); actives 0.64% (n = 30,000); in the data active = viability loss activity score above about 50%;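 also: higher score means fewer live cells and less ATP luminescence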
# MITF inhib – inhibitors of MITF; TRPM1 promoter luciferase, luminescence, 24 h; inhibition, % (test concentration not listed); actives 0.28% (n = 37,000); in the data active = inhibition above about 85%;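 also: human melanocyte line stably carrying TRPM1 promoter luciferase reporter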
# * = called active by the depositor; ? = inconclusive; / = not tested or not shown.
SMILES,YB-1 expression,ROS inducer,BJeLR viability,MITF inhib
CC1(C)CC(C)(c2ccccc2)c2cc(SC#N)ccc2N1 (stereo not given),0.172,113.6*,-8.5,46.0
O=C(O)CSc1c2c(nc3cc(C(=O)NCc4ccc(F)cc4)ccc13)CCCC2,/,/,0.2,/
COc1cccc(-c2ncc(-c3ccccc3)o2)c1,0.026,84.7*,-1.2,61.3
CC(C)CCOc1ccc(C(=O)C(CN2CCOCC2)c2ccccc2)cc1 (stereo not given),/,24.5,77.5*,/
C=C1C(=O)O[C@@H]2C[C@@]3(C)CC(=O)C=C(C)C3C[C@H]12 (stereo not given in full),-0.322,111.1*,-8.6,0.7
COc1ccc(CC(=O)Nc2c3c(nn2-c2ccc(C)cc2)CSC3)cc1,/,-16.5,-3.7,/
COCCOC(=O)N1C(=O)[C@@]2(c3cc(C#CCC(C(=O)OC)C(=O)OC)ccc31)[C@H](C(N)=O)[C@H]1C(=O)O[C@H](c3ccccc3)[C@H](c3ccccc3)N1[C@@H]2c1ccc(OCCO)cc1,-0.169,?,/,/
CN(Cc1ccccc1)S(=O)(=O)c1ccc(C(=O)Nc2nc3ccc4ccccc4c3s2)cc1,/,-7.9,9.4,/
COc1ccc([N+](=O)[O-])cc1NC(=O)C1(c2ccc(OC)c(OC)c2)CCCCC1,/,149.4*,/,11.1
Cc1ccc(S(=O)(=O)/C=C/C#N)cc1,0.148,142.7*,/,88.9*
CCOC(=O)N1CCC(NC(=O)c2snnc2C)CC1,/,/,-3.1,/
O=C1O[C@H](c2ccccc2)[C@H](c2ccccc2)N2[C@H]1[C@@H](C(=O)N1CCN(c3ncccn3)CC1)[C@]1(C(=O)Nc3ccc(C#CC4(O)CCCCCC4)cc31)[C@H]2c1ccccc1OCCO,-0.0861,146.7*,/,/
COc1cc(CN(C)Cc2cccc3ccccc23)c([N+](=O)[O-])cc1OC,/,133.4*,/,4.6
CCOC(=O)CN1C(=O)/C(=C\c2ccc(OC)c(Br)c2)Sc2ccccc21,/,45.3,1.7,/
COCCOC(=O)N1C(=O)[C@@]2(c3cc(C#CCC(C(=O)OC)C(=O)OC)ccc31)[C@H](C(=O)N1CCN(c3ncccn3)CC1)[C@H]1C(=O)O[C@H](c3ccccc3)[C@H](c3ccccc3)N1[C@@H]2c1ccccc1OCCO,0.49,79.8*,/,/
COCCOC(=O)N1C(=O)[C@@]2(c3cc(C#Cc4ccc(OC)cc4)ccc31)[C@H](c1ccccc1OCCO)N1[C@H](c3ccccc3)[C@H](c3ccccc3)OC(=O)[C@H]1[C@@H]2C(=O)N1CCN(c2ncccn2)CC1,0.0796,31.6,/,/
COc1ccc(CC(=O)Nc2cccc(-c3nc4cc5ccccc5cc4[nH]3)c2)cc1,0.0709,34.7,35.8,-3.1
O=C1O[C@@H](c2ccccc2)[C@@H](c2ccccc2)N2[C@@H](c3ccccc3OCCO)[C@]3(C(=O)Nc4ccc(C#CCCO)cc43)[C@@H](C(=O)N3CCN(c4ncccn4)CC3)[C@H]12,-0.474,94.0*,/,/
CCOC(=O)c1c(CNC(C)C)oc2ccc(OC)cc12,10.4*,27.3,4.4,-5.8
CC(C)N1C(=O)S/C(=C/c2cc(Br)c(OCC(=O)O)c(Br)c2)C1=O,/,28.0,-1.4,/
O=C(Nc1ccc2c(c1)nc1n2CCN(Cc2ccccc2)C1)C1CCCCC1,/,/,-3.0,/
C[C@@H]1CCCCO[C@@H](CN(C)C(=O)Cc2ccccc2)[C@@H](C)CN([C@H](C)CO)C(=O)c2cc(NC(=O)NC3CCCCC3)ccc2O1,-0.241,142.9*,/,6.3
COc1ccc([Si](C)(C)[C@H]2[C@H](CCO)O[C@@]3(C(=O)N(Cc4cccc(N5CCC5=O)c4)c4ccccc43)[C@@H]2C)cc1,-0.0374,106.8*,/,/
O=C1O[C@H](c2ccccc2)[C@H](c2ccccc2)N2[C@H]1[C@@H](C(=O)O)[C@]1(C(=O)Nc3ccccc31)[C@H]2c1ccccc1OCCO,0.288,12.7,/,/
Cc1ccc(NC(=O)Cn2nnc(S(=O)(=O)c3ccc(C(C)(C)C)cc3)c2N)c(C)c1,/,/,-3.2,/
SMILES,YB-1 expression,ROS inducer,BJeLR viability,MITF inhib
COc1ccc([Si](C)(C)[C@@H]2[C@@H](CCn3cc([C@H](O)c4ccccc4)nn3)O[C@]3(C(=O)N(Cc4ccc(N5CCC5=O)cc4)c4ccccc43)[C@H]2C)cc1,0.58,57.6,/,/
Cc1ccc(S(=O)(=O)c2ccc(C)cc2)cc1,0.262,-0.8,0.3,5.3
CC(NC(=O)COc1ccccc1C(C)(C)C)c1ccccc1 (stereo not given),0.334,33.8,-2.0,13.0
COCCOC(=O)N1C(=O)[C@@]2(c3cc(C#CCC(C(=O)OC)C(=O)OC)ccc31)[C@H](C(N)=O)[C@H]1C(=O)O[C@H](c3ccccc3)[C@H](c3ccccc3)N1[C@@H]2c1ccccc1OCCO,-0.154,161.6*,/,/
C[C@@H]1CCCCO[C@@H](CN(C)C(=O)Nc2cccc3ccccc23)[C@@H](C)CN([C@H](C)CO)C(=O)c2cc(NS(=O)(=O)c3ccc(Cl)cc3)ccc2O1,-0.298,107.3*,/,23.8
O=C(NCC(O)CO)[C@]1(CCS(=O)(=O)c2ccccc2)N=C(c2ccc(OCCCO)cc2)O[C@@H]1c1ccccc1 (stereo not given in full),0.548,24.0,/,/
